Test results taken from PubChem BioAssay (NCATS).
Results filed as inconclusive are left out. Entries that show only a call come without a potency. Active and inactive are the calls of the source. Calls follow the shape of the dose curve; as a rule, active = well fitted inhibition curve with a large enough effect; inconclusive = small, poorly fitted or top-dose-only effect; inactive = no such curve, though single readings can be large or run the other way.

Each compound was assayed against N-terminal Xaa-Pro-Lys N-methyltransferase 1 (Homo sapiens) (UniProt Q9BV86) (assay: qHTS Assay for Inhibitors of N-terminal methyltransferase 1 (NTMT1): LOPAC validation of the NTMT1 SAHH-coupled ThioGlo3 Assay (AID 1347143;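 also: SAH from peptide methylation measured as thiol fluorescence via SAHH coupling and ThioGlo3; nearly all actives have a fitted effect of over 70% in size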)). Settings: recombinant NTMT1, SAHH-coupled ThioGlo3 fluorescence; series mostly up to 114 µM.
Chain of N-terminal Xaa-Pro-Lys N-methyltransferase 1 (Homo sapiens) (Q9BV86 whole entry, looked up): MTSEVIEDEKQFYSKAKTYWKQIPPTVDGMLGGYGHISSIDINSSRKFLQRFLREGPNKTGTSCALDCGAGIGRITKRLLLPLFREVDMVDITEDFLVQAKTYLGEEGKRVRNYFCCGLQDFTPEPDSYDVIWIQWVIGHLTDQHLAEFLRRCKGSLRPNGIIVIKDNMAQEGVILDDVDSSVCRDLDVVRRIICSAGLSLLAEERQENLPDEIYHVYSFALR
In short: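 Recombinant human NTMT1 (125nM) was pre-incubated 1 min at room temperature with compounds over a concentration range, then a mix of 100uM SAM, 10uM SAHH and 15uM ThioGlo3 (concentrations in added reagent) was added. ThioGlo3 fluorescence (ex 340/em 450nm) after 30 min was normalized to the initial reading.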
`CCN(CC)CCOC(=O)c1ccc(N)cc1` was tested, and the Potency was “inactive”. In the case of `O=C1NC(=O)C(c2ccccc2)(c2ccccc2)N1`, the Potency is reported as “inactive”. `CCN(CC)CCNC(=O)c1ccc(N)cc1` was tested, and the Potency was “inactive”. With `CCCCC1C(=O)N(c2ccccc2)N(c2ccccc2)C1=O` the Potency was “inactive”.

Each compound was assayed on Zika virus NS2B-NS3 protease (unlinked) (assay: Optimization of GU AMC qHTS for Zika virus inhibitors: Unlinked NS2B-NS3 protease assay (AID 1347151; also: nearly all actives have a fitted effect of over 80% in size; also: potency is read from the fitted curve at half-maximal effect)). Settings: recombinant ZIKV NS2B-NS3 protease, fluorogenic AMC substrate; series mostly up to 52.5 µM.
In short: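 Percent inhibition is derived from the 15-min change in AMC fluorescence, normalized against no-inhibitor and no-enzyme controls, then fitted to a 4-parameter Hill curve. Aprotinin was the intraplate control.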
`C[N+](C)(C)CCCCCC[N+](C)(C)C` was tested, and the Potency was “inactive”. For `Cc1cccc(C)c1OCC(C)N` (stereo not given), the Potency was “inactive”. For `CC(=O)N[C@@H](CS)C(=O)O`, the Potency was “inactive”. For `NC(N)=Nc1nc(CSCC/C(N)=N/S(N)(=O)=O)cs1`, the Potency was “inactive”. In the case of `CC(=O)CCCCn1c(=O)c2c(ncn2C)n(C)c1=O`, the Potency is reported as “inactive”. With `O=c1c(-c2ccc(O)cc2)coc2cc(O)ccc12` the Potency was 29.9 µM (active). With `CC(=O)O[C@]1(C(C)=O)CC[C@H]2[C@@H]3C=C(Cl)C4=CC(=O)[C@@H]5C[C@@H]5[C@]4(C)[C@H]3CC[C@@]21C` the Potency was “inactive”. `CC(C)NCC(O)COc1cccc2[nH]ccc12` (stereo not given) was tested, and the Potency was “inactive”. With `CCCNC(=O)NS(=O)(=O)c1ccc(Cl)cc1` the Potency was “inactive”. `COC(=O)[C@@H]1[C@H]2C[C@H]3c4[nH]c5ccccc5c4CCN3C[C@@H]2CC[C@@H]1O` was tested, and the Potency was “inactive”. `CN(C)CCC(c1ccccc1)c1ccccn1` (stereo not given) was tested, and the Potency was “inactive”. In the case of `CCN1CCC[C@H]1CNC(=O)c1cc(S(N)(=O)=O)ccc1OC`, the Potency is reported as “inactive”. In the case of `Clc1ccc(Cn2c(CN3CCCC3)nc3ccccc32)cc1`, the Potency is reported as “inactive”. In the case of `COc1cccc(-c2cc(=O)c3ccccc3o2)c1N`, the Potency is reported as “inactive”. In the case of `CC(C)(C)c1ccc(C(O)CCCN2CCC(C(O)(c3ccccc3)c3ccccc3)CC2)cc1` (stereo not given), the Potency is reported as “inactive”. In the case of `O=C(NCCN1CCOCC1)c1ccc(Cl)cc1`, the Potency is reported as “inactive”.
